# Measured values as given in PubChem BioAssay.
# “And” between values parts separate entries of the source, which are not always exact repeats. Identical values can stand only once. Results filed as inconclusive are left out. For some of these results: Measured potencies and affinities stand elsewhere. Some structures have more than one record in an assay (separate samples or runs), and their calls can disagree. The source made the active and inactive calls.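 Rule for the calls, unless noted: active = compounds whose cell count with miR-34 switched on is under 0.7 times the count with it off; inactive = the rest.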 Peptide text beside a SMILES is read from it.
# Key:
# [1] = molecular target: 6-phosphogluconate dehydrogenase, decarboxylating (Homo sapiens) (UniProt P52209); assay: 6PGD enzyme inhibitors, primary screen, biochemical, human, recombinant enzyme, NADPH absorbance (AID 1159550;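 active = at least 20% inhibition of 6-phosphogluconate dehydrogenase activity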); details: recombinant 6PGD, NADPH absorbance 341 nm; at 10 µM; stronger effect = higher value
# 6-phosphogluconate dehydrogenase, decarboxylating (Homo sapiens), sequence (P52209 whole entry, looked up): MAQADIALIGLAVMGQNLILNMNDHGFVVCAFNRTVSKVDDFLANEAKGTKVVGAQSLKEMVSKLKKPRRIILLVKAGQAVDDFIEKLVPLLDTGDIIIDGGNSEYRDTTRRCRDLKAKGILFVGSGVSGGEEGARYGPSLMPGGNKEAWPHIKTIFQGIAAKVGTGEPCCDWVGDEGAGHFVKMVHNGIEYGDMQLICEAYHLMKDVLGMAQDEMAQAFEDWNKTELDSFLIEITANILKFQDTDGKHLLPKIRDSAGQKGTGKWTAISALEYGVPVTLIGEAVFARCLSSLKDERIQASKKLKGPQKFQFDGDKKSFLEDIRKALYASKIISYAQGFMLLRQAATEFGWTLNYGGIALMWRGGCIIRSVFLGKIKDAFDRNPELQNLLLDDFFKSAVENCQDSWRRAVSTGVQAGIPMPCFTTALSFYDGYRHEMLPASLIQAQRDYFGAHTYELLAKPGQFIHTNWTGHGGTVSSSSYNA
# [2] = differential killing of epithelial or mesenchymal cells, primary screen, imaging, PC-3E GFP, TEM4-18 mCherry, co-culture (AID 1345086;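 active = compounds killing one labelled cell type while sparing the other, by normalised counts and ratio limits, not self-fluorescent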;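 for all read-outs here: cells exposed to compound for 72 h before imaging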;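 for red/green cell ratio (normalised): normalised mesenchymal count divided by normalised epithelial count so high means epithelial killing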); details: imaging cell counts, at 1 µM; for red/green cell ratio (normalised): actives lie on both sides, counts scaled to control wells, 1 = unselective
# [3] = growth inhibition of DIPG glioma cells, dose response, cell-based, SU-DIPG-XIII, MIPE4.0, CellTiter-Glo, qHTS (AID 1347061; cut-off not given, nearly all actives have AC50 up to about 37 µM;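 note: cells exposed to compound for 48 hours before readout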); details: SU-DIPG-XIII viability, CellTiter-Glo ATP luminescence
# [4] = sensitizers of A549 cells to miR-34 induction, primary screen, imaging, A549 dox-inducible miR-34, nuclei and caspase counts (AID 1347080); details: A549 miR-34 inducible, Hoechst nuclei count, 48 h
# [5] = survival rescue of mitochondrial mutant cells in low glucose, primary screen, MELAS cybrids, Rieske KO mouse fibroblasts, CellTiter-Glo (AID 1508586;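 active = mean z-score across replicates of 1.96 or higher in either the MELAS or the Rieske mutant cell line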;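 note: z relative to plate mean and SD of compound and empty wells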)
# [6] = molecular target: Mitogen-activated protein kinase 7 (Homo sapiens) (UniProt Q13164); assay: ERK5 transactivation activators in reporter cells, primary screen, cell-based, HTS (AID 1508626;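 active = luciferase signal above three times the same-plate solvent-only control wells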;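 note: luciferase driven by Gal4-ERK5 fusion binding five Gal4 sites before minimal TATA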); details: HeLa Gal4-ERK5 transactivation, 18 h, at 5 µM, stronger effect = higher value
# Mitogen-activated protein kinase 7 (Homo sapiens), sequence (Q13164 whole entry, looked up, the tested form may be a part): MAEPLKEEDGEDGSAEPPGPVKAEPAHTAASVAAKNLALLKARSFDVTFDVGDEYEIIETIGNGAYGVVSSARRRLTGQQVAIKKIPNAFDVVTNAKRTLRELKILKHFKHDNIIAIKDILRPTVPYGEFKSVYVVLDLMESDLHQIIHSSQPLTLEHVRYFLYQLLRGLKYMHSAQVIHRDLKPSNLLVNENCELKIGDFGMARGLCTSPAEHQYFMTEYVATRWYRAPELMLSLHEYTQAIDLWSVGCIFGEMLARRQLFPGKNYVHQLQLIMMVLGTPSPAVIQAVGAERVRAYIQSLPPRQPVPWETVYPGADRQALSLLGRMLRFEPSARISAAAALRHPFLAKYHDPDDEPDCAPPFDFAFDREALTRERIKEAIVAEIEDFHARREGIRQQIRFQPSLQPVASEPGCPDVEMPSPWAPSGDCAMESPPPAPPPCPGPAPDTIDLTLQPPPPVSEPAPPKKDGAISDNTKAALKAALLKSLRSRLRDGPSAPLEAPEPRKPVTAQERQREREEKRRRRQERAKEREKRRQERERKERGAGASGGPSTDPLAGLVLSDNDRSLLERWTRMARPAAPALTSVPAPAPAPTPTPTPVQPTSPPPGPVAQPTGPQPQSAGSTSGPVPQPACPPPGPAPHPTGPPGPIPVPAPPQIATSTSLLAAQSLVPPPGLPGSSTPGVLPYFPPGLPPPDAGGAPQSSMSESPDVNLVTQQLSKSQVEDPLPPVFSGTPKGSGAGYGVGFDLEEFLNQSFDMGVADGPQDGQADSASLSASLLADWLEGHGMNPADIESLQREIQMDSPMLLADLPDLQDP
# [7] = viability rescue of complex I mutant cybrids, primary screen, cell-based, galactose medium, ATP luminescence (AID 1645843;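 active = z-score of at least 1.8 in each of two replicates, scored against plate mean and spread of sample wells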;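 note: positive z means more ATP and so rescue of galactose-driven cybrid death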); details: complex I mutant cybrid cells, 72 h, stronger effect = higher value
# [8] = liver-stage malaria parasite growth inhibition, primary screen, cell-based, HepG2, luciferase luminescence, HepG2 viability (AID 624349; in the data active = parasite load remaining mostly below about 12%, no sharp cut-off; inactive = mostly above about 10%;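 note: 100% = mean of DMSO negative control wells on the same plate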); details: P. berghei liver stage in HepG2, luciferase luminescence, concentration not given here; parasite load remaining: stronger effect = lower value; viability: measured here: HepG2 viability without parasites
# [9] = growth inhibition of DIPG glioma cells, dose response, cell-based, JHH-DIPG-1, MIPE4.0, CellTiter-Glo, qHTS (AID 1347062; cut-off not given, nearly all actives have AC50 up to about 27 µM); details: JHH-DIPG-1 viability, CellTiter-Glo ATP luminescence
# [10] = molecular target: NAD(+) hydrolase SARM1 (Homo sapiens) (UniProt Q6SZW1); assay: SARM1 TIR NADase inhibitors, cell lysate, NAD-Glo luminescence (AID 1508614;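 active = compound whose remaining NAD level is above about 45 nM, limit read from the data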;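 note: higher remaining NAD means stronger inhibition of SARM1 NADase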); details: SAM-TIR HEK293T lysate NADase, at 1 µM, stronger effect = higher value
# NAD(+) hydrolase SARM1 (Homo sapiens), sequence (Q6SZW1 whole entry, looked up): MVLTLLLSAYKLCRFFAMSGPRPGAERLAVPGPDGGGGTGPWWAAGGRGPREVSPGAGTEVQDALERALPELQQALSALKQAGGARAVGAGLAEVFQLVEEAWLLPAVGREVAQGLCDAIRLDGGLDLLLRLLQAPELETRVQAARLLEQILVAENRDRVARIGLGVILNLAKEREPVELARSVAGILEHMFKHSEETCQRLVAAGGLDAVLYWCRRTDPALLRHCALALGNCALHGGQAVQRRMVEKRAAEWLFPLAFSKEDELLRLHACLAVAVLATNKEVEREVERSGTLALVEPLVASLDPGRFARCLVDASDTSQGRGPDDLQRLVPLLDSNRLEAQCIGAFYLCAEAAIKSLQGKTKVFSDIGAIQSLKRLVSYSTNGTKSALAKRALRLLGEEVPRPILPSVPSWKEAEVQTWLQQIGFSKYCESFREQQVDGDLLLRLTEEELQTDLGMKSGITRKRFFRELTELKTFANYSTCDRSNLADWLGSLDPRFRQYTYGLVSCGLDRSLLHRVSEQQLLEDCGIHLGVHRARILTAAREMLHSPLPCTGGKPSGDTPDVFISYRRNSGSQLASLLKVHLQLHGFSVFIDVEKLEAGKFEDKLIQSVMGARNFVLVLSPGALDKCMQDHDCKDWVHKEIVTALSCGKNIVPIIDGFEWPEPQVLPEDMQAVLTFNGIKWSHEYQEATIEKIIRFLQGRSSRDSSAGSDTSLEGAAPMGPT
# [11] = polyglutamine-triggered caspase-3 activation inhibitors, cell-based (AID 1583); details: polyglutamine-induced caspase-3 activation, cell assay; stronger effect = higher value;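 tested at 10 µM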
# [12] = suppressors of polyQ aggregation in yeast, 75Q-TubU reporter (AID 1593); details: Yeast 75Q polyglutamine aggregation reporter
# [13] = rescue of polyQ-huntingtin neuronal dysfunction in worms, whole organism, C. elegans mechanosensory neurons, N-terminal huntingtin (AID 1599); details: touch response, stronger effect = higher value
# [14] = inhibitors of mitochondrial cytochrome c release, biochemical, purified mitochondria (AID 1603); details: stronger effect = lower value;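 note: mouse liver mitochondria challenged with calcium chloride; signal normalized to the plate average as 100%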
# [15] = inhibitors of polyQ protein aggregation (AID 1604); details: polyglutamine-induced protein aggregation inhibition assay; stronger effect = higher value; tested at 2.5 µM
# [16] = enhancers of glutamate uptake in motor neurons, MN-1 cell line (AID 1612); details: MN-1 motor neuron cells, stronger effect = higher value;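 note: tested at 1 µM final; 0% = mean of DMSO vehicle wells on each plate; positive means more glutamate uptake than control and negative means less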
# [17] = reducers of polyQ inclusions in PC12 cells, cell-based, NGF-treated PC12, GFPQ80 (AID 1614); details: PC12 NGF-treated GFP-polyQ80 inclusion reduction;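 note: lower means fewer inclusions and 0 means no inclusions at all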
# [18] = suppressors of polyglutamine aggregation in yeast, 75Q-TubH (AID 1616); details: S. cerevisiae 75Q-TubH polyglutamine aggregation suppression; stronger effect = higher value
# [19] = measured here: epithelial PC-3E GFP cell survival
# [20] = measured here: mesenchymal TEM4-18 mCherry cell survival
# [21] = stronger effect = lower value, cell number ratio, induced over uninduced
# [22] = measured here: relative caspase fold change +Dox/-Dox
# [23] = measured here: total cells with miR-34 induction, stronger effect = lower value
# [24] = measured here: total cells without miR-34 induction
# [25] = MELAS cybrid survival, CellTiter-Glo 48 h, stronger effect = higher value
# [26] = Rieske KO mouse fibroblast survival, CellTiter-Glo 72 h
structure (smiles),measurement,setting,value
COc1ccc(-c2cc(=O)c3c(O)cc(O)cc3o2)cc1O,inhibition,[1],11.1% (inactive)
same,red/green cell ratio (normalised),[2],0.91 (inactive)
same,normalised cell number,[2]; [19],1.34
same,normalised cell number,[2]; [20],1.22
same,AC50,[3],11.8 µM (active)
same,fold change,[4]; [21],0.906 (inactive)
same,fold change,[4]; [22],0.637
same,cell count,[4]; [23],8940
same,cell count,[4]; [24],9870
same,z-score,[5]; [25],-0.264 (inactive)
same,z-score,[5]; [26],0.709
O=C(/C=C/c1ccc(O)cc1)c1ccc(O)cc1O,inhibition,[1],-4.78% (inactive)
same,red/green cell ratio (normalised),[2],1.01 (inactive)
same,normalised cell number,[2]; [19],0.91
same,normalised cell number,[2]; [20],0.91
same,fold change,[4]; [21],1.12 (inactive)
same,fold change,[4]; [22],0.85
same,cell count,[4]; [23],9020
same,cell count,[4]; [24],8080
same,luciferase signal,[6],80 AU (inactive)
same,z-score,[7],-0.25 (inactive)
NC[C@H]1O[C@H](O[C@H]2[C@H](O)[C@@H](O[C@H]3O[C@H](CO)[C@@H](O)[C@H](N)[C@H]3O)[C@H](N)C[C@@H]2N)[C@H](N)C[C@@H]1O,parasite load remaining,[8],155% (inactive) and 39.4% (inactive) and 27.1% (inactive)
same,viability,[8],107% and 98% and 71.5%
same,inhibition,[1],-0.0775% (inactive)
same,red/green cell ratio (normalised),[2],1.17 (inactive)
same,normalised cell number,[2]; [19],0.88
same,normalised cell number,[2]; [20],1.03
same,outcome,[3],inactive
same,outcome,[9],inactive
same,fold change,[4]; [21],0.865 (inactive) and 0.994 (inactive) and 0.887 (inactive)
same,fold change,[4]; [22],1.22 and 2.22 and 1.69
same,cell count,[4]; [23],8760 and 12000 and 9090
same,cell count,[4]; [24],10100 and 12100 and 10300
same,z-score,[5]; [25],0.333 (inactive) and -0.0714 (inactive)
same,z-score,[5]; [26],0.434 and -0.898
same,remaining NAD,[10],22 nM (inactive)
same,luciferase signal,[6],84 AU (inactive)
same,z-score,[7],0.605 (inactive)
CCCc1nn(C)c2c(=O)[nH]c(-c3cc(S(=O)(=O)N4CCN(C)CC4)ccc3OCC)nc12,parasite load remaining,[8],94.8% (inactive) and 65.8% (inactive) and 48% (inactive)
same,viability,[8],89.3% and 101% and 108%
same,inhibition,[1],6.7% (inactive)
same,red/green cell ratio (normalised),[2],0.98 (inactive)
same,normalised cell number,[2]; [19],1.05
same,normalised cell number,[2]; [20],1.03
same,outcome,[9],inactive
same,cell count,[4]; [23],10500 and 7310 and 9670
same,z-score,[5]; [25],-0.38 (inactive) and -0.0288 (inactive) and 1.25 (inactive)
same,z-score,[5]; [26],-0.0156 and 0.388 and 1.37
same,remaining NAD,[10],10 nM (inactive)
same,luciferase signal,[6],60 AU (inactive)
same,z-score,[7],0.235 (inactive) and 0.33 (inactive)
OCc1ccccc1O[C@@H]1O[C@H](CO)[C@@H](O)[C@H](O)[C@H]1O,inhibition,[11],-10.9%
same,score,[12],1.23
same,rescue above control,[13],-13.2
same,cytochrome c release ratio,[14],0.94
same,inhibition of aggregation,[15],25.2%
same,glutamate uptake change,[16],-4.1%
same,inclusion score,[17],2
same,aggregation suppression score,[18],1.3
same,parasite load remaining,[8],107% (inactive) and 32.5% (inactive)
same,viability,[8],66.8% and 91.3%
same,inhibition,[1],16.9% (inactive)
same,red/green cell ratio (normalised),[2],0.91 (inactive)
same,normalised cell number,[2]; [19],0.63
same,normalised cell number,[2]; [20],0.57
same,outcome,[3],inactive
same,outcome,[9],inactive
same,fold change,[4]; [21],0.934 (inactive)
same,fold change,[4]; [22],2.93
same,cell count,[4]; [23],12100
same,cell count,[4]; [24],13000
same,remaining NAD,[10],10 nM (inactive)
same,luciferase signal,[6],72 AU (inactive)
OCC(O)C(O)C(O)CO (stereo not given),inhibition,[1],-9.83% (inactive)
same,red/green cell ratio (normalised),[2],1.02 (inactive) and 0.91 (inactive)
same,normalised cell number,[2]; [19],0.96 and 1.18
same,normalised cell number,[2]; [20],0.97 and 1.07
same,outcome,[3],inactive
same,outcome,[9],inactive
same,fold change,[4]; [21],0.884 (inactive)
same,fold change,[4]; [22],0.816
same,cell count,[4]; [23],9100
same,cell count,[4]; [24],10300
same,z-score,[5]; [25],-0.33 (inactive)
same,z-score,[5]; [26],0.446
same,luciferase signal,[6],36 AU (inactive)
CC(=O)N[C@@H](CC(=O)O)C(=O)N[C@@H](CCC(=O)O)C(=O)O (Ac-Asp-Glu-OH),inhibition,[11],12.9%
same,score,[12],1.12
same,rescue above control,[13],7.68
same,cytochrome c release ratio,[14],1.15
same,inhibition of aggregation,[15],1.96%
same,glutamate uptake change,[16],0%
same,inclusion score,[17],2
same,aggregation suppression score,[18],1.06
same,inhibition,[1],-7.58% (inactive)
same,red/green cell ratio (normalised),[2],0.86 (inactive)
same,normalised cell number,[2]; [19],1.17
same,normalised cell number,[2]; [20],1.01
same,fold change,[4]; [21],0.963 (inactive)
same,fold change,[4]; [22],0.542
same,cell count,[4]; [23],8810
same,cell count,[4]; [24],9150
same,z-score,[7],-0.67 (inactive)
O=c1cc(-c2ccccc2)oc2cc(O)cc(O)c12,inhibition,[11],16.7%
same,score,[12],-0.45
same,rescue above control,[13],1.21
same,cytochrome c release ratio,[14],0.64
same,inhibition of aggregation,[15],83.3%
same,glutamate uptake change,[16],-33.9%
same,aggregation suppression score,[18],0.573
same,parasite load remaining,[8],112% (inactive) and 75% (inactive)
same,viability,[8],98.1% and 69.3%
same,inhibition,[1],13.6% (inactive)
same,red/green cell ratio (normalised),[2],0.89 (inactive)
same,normalised cell number,[2]; [19],1.21
same,normalised cell number,[2]; [20],1.08
same,outcome,[3],inactive
same,outcome,[9],inactive
same,fold change,[4]; [21],0.807 (inactive) and 0.948 (inactive)
same,fold change,[4]; [22],1.38 and 0.939
same,cell count,[4]; [23],5370 and 8220
same,cell count,[4]; [24],6660 and 8680
same,z-score,[5]; [25],-0.289 (inactive)
same,z-score,[5]; [26],0.583
same,luciferase signal,[6],136 AU (inactive)
O=C1C[C@@H](c2ccc(O)cc2)Oc2cc(O)cc(O)c21,inhibition,[11],11.6%
same,score,[12],1.28
same,rescue above control,[13],-15.8
same,cytochrome c release ratio,[14],1.08
same,inhibition of aggregation,[15],57.7%
same,glutamate uptake change,[16],9.95%
same,inclusion score,[17],2
same,aggregation suppression score,[18],1.04
same,inhibition,[1],-3.37% (inactive)
same,red/green cell ratio (normalised),[2],1.16 (inactive)
same,normalised cell number,[2]; [19],0.96
same,normalised cell number,[2]; [20],1.12
same,outcome,[3],inactive
same,outcome,[9],inactive
same,luciferase signal,[6],40 AU (inactive)
CC[C@H]1OC(=O)[C@H](C)[C@@H](O[C@H]2C[C@@](C)(OC)[C@@H](O)[C@H](C)O2)[C@H](C)[C@@H](O[C@@H]2O[C@H](C)C[C@H](N(C)C)[C@H]2O)[C@](C)(O)C[C@@H](C)C(=O)[C@H](C)[C@@H](O)[C@]1(C)O,inhibition,[11],-6% and 7.62% and 29.3%
same,score,[12],1 and 1.46 and 0.46
same,rescue above control,[13],2.19 and 2 and 0.57
same,cytochrome c release ratio,[14],1.13 and 0.65 and 0.96
same,inhibition of aggregation,[15],76.2% and 28.2% and 15.7%
same,glutamate uptake change,[16],-4.4% and 1.02% and 35.1%
same,inclusion score,[17],2
same,aggregation suppression score,[18],0.915 and 1.27 and 0.716
same,parasite load remaining,[8],44.8% (inactive) and 99.9% (inactive) and 62.2% (inactive)
same,viability,[8],44.6% and 74.8% and 115%
same,inhibition,[1],2.57% (inactive) and -12% (inactive)
same,red/green cell ratio (normalised),[2],1.08 (inactive) and 0.76 (inactive)
same,normalised cell number,[2]; [19],0.96 and 0.98
same,normalised cell number,[2]; [20],1.03 and 0.74
same,fold change,[4]; [21],0.923 (inactive) and 0.889 (inactive) and 0.914 (inactive)
same,fold change,[4]; [22],0.947 and 1.27 and 1.04
same,cell count,[4]; [23],7930 and 8750 and 10800
same,cell count,[4]; [24],8590 and 9850 and 11800
same,z-score,[5]; [25],-0.415 (inactive)
same,z-score,[5]; [26],-0.471
same,remaining NAD,[10],85 nM (active) and 10 nM (inactive)
same,luciferase signal,[6],60 AU (inactive)
Cc1cc(O)c2c(c1)C(=O)c1cc(O)cc(O)c1C2=O,inhibition,[1],2.17% (inactive)
same,red/green cell ratio (normalised),[2],1.05 (inactive)
same,normalised cell number,[2]; [19],1.08
same,normalised cell number,[2]; [20],1.13
same,outcome,[3],inactive
same,outcome,[9],inactive
same,fold change,[4]; [21],1.01 (inactive) and 0.837 (inactive)
same,fold change,[4]; [22],1.12 and 1.08
same,cell count,[4]; [23],8200 and 6790
same,cell count,[4]; [24],8110
same,z-score,[5]; [25],-0.41 (inactive)
same,z-score,[5]; [26],0.119
same,z-score,[7],0.08 (inactive)
